Here are results for 4 molecules from PubChem BioAssay.

A short description of test [1]: optical density shifts of acrAB sulA E. coli – strain DRC41, OD650, 48 h, E. coli filamentation inducer project, primary screen (AID 1152).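 Also: E. coli MC1000 strain DRC41 lacking acrAB efflux pump and sulA.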 Conditions: higher = more signal, called active from +8 up or from −8 down.
Test [2] is described as follows: probe aLefty1 binding on compound microarray – biochemical, small-molecule microarray, 635/667 nm fluorescence, primary screen (AID 1153).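 Also: score merges spot fluorescence with signal-to-noise ratio from the scanned slide images.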 Conditions: higher = more signal.
Test [3] is described as follows: plasmodial surface anion channel blockers, osmotic lysis – cell-based, P. falciparum Indochina, OD700, 1 h, primary screen (AID 1154). The note with it: P. falciparum Indochina infected RBC osmotic lysis, higher = more signal, called active from +8 up or from −8 down.
A short description of test [4]: plasmodial surface anion channel blockers, osmotic lysis – cell-based, P. falciparum Indochina, OD700, 2 h, primary screen (AID 1155).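 Also: lysis reports solute entry through the parasite surface anion channel PSAC.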 Conditions: P. falciparum Indochina infected erythrocytes, higher = more signal, called active from +8 up or from −8 down.
The nature of test [5]: changes in parasitized red cell lysis, either direction – P. falciparum Indochina, OD700, 3 h, PSAC antagonist project, primary screen (AID 1156). Conditions: P. falciparum-infected erythrocytes, osmotic lysis, higher = more signal, called active from +8 up or from −8 down.
The nature of test [6]: plasmodial surface anion channel blockers, osmotic lysis – cell-based, P. falciparum Indochina, OD700, 18 h, primary screen (AID 1157). Conditions: P. falciparum Indochina infected erythrocytes, osmotic lysis OD700, 18 h; higher = more signal, called active from +8 up or from −8 down.
A short description of test [7]: S6 kinase pathway phospho-S6 level changes – cell-based, A549, cytoblot, luminescence, serum-stimulated, primary screen (AID 1158).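 Also: serum-stimulated A549 lung adenocarcinoma cells; signal is phosphorylated S6 detected by cytoblot immunostaining with HRP secondary.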 The note with it: 5 h, higher = more signal.
The target of test [8] is NADPH oxidase 2 (Homo sapiens) (UniProt P04839). In words: compounds shifting NOX2 Amplex Red fluorescence – cell-based, HEK293-NOX2, PMA-stimulated, NOX inhibitor project, primary screen (AID 1159). Also: test concentration not given here. Conditions: 45 min, higher = more signal, called active from +8 up or from −8 down.
NADPH oxidase 2 (Homo sapiens), sequence (P04839 whole entry, looked up): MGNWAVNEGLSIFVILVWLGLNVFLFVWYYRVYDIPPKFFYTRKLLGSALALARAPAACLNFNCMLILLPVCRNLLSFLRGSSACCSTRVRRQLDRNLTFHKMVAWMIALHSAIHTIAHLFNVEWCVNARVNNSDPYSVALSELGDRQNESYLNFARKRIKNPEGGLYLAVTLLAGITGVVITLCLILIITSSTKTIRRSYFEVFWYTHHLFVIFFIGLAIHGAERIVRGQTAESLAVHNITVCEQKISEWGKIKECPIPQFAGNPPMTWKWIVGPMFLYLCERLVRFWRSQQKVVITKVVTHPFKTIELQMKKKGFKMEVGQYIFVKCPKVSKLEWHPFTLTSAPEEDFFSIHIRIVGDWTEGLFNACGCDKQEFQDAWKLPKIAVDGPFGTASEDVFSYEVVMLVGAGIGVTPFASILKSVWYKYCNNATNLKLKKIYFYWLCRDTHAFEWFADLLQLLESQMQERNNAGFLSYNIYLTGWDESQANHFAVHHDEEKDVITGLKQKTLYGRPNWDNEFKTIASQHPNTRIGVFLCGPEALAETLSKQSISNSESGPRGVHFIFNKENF
Test [9] concerns the target NADPH oxidase 4 (Homo sapiens) (UniProt Q9NPH5). In words: compounds shifting NOX4 Amplex Red fluorescence – cell-based, HEK293-NOX4, tetracycline-induced, NOX inhibitor project, primary screen (AID 1160). The note with it: HEK293-NOX4, Amplex Red H2O2 fluorescence, 45 min; higher = more signal, called active from +8 up or from −8 down.
Test [10] deals with NADPH oxidase 5 (Homo sapiens) (UniProt Q96PH1). Nature of the test: compounds shifting NOX5 Amplex Red fluorescence – cell-based, HEK293-NOX5, NOX inhibitor project, primary screen (AID 1161). The note with it: HEK293-NOX5, ionomycin, 45 min, higher = more signal.
NADPH oxidase 5 (Homo sapiens), sequence (Q96PH1 whole entry, looked up): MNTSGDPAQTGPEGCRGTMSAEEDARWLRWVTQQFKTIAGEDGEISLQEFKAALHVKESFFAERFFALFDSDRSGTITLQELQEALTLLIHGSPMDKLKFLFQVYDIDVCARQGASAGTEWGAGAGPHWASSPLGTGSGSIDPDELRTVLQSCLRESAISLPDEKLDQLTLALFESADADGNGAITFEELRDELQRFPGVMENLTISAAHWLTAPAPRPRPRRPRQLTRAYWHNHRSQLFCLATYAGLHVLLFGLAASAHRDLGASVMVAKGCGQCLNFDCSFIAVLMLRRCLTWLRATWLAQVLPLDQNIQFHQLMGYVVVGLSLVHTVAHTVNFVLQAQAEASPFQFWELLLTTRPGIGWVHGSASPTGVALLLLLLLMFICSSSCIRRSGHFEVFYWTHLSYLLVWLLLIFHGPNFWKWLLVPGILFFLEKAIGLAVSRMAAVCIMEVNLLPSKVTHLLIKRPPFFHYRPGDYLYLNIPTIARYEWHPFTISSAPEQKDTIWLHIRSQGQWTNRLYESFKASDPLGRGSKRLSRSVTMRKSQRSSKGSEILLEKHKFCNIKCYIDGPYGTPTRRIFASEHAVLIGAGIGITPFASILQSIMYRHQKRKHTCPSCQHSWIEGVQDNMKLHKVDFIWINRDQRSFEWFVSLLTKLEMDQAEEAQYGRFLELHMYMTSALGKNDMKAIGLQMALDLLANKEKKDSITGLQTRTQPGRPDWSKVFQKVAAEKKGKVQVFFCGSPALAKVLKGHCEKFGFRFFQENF
Test [11] in a line: compound effects on lung adenocarcinoma cell viability – A549, calcein-AM fluorescence, 48 h, basal, profiling panel (AID 1162). Also: test concentration not given here. The note with it: higher = more signal.
The nature of test [12]: compound effects on differentiated 3T3-L1 adipocyte viability – cell-based, 3T3-L1 adipocytes, calcein-AM fluorescence, 48 h, basal, profiling panel (AID 1163). Also: test concentration not given here. The note with it: 3T3-L1 adipocytes viability, higher = more signal.
Test [13] in a line: compound effects on hepatocellular carcinoma cell viability – HepG2, calcein-AM fluorescence, 48 h, basal, profiling panel (AID 1164). Also: test concentration not given here. Conditions: higher = more signal.
A short description of test [14]: compound effects on multiple myeloma cell viability – MM1S, calcein-AM fluorescence, 48 h, basal, profiling panel (AID 1165). Also: test concentration not given here. Conditions: higher = more signal.
Test [15] can be described thus: calcein-AM signal in unstimulated myeloma cells – cell-based, calcein-AM fluorescence, 48 h, PK04 Diversity Set, profiling panel (AID 1166).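 Also: cells grown under basal conditions without added stimulus; test concentration not given here.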 Conditions: RPMI8226 myeloma viability, higher = more signal.
A short description of test [16]: JC-1 mitochondrial signal, unstimulated HepG2 cells – cell-based, JC-1 fluorescence, 24 h, 100 nL compound, profiling panel (AID 1167). Also: test concentration not given here. The note with it: HepG2 mitochondrial potential, higher = more signal.
The nature of test [17]: JC-1 mitochondrial signal, unstimulated adipocytes – cell-based, JC-1 fluorescence, 3T3-L1 adipocytes, 24 h, 100 nL compound, profiling panel (AID 1168). Also: test concentration not given here. Conditions: JC-1 mitochondrial fluorescence, higher = more signal, called active from +8 up or from −8 down.
A short description of test [18]: JC-1 mitochondrial signal, unstimulated myeloma cells – cell-based, JC-1 fluorescence, RPMI8226, 24 h, 100 nL compound, profiling panel (AID 1169). Also: test concentration not given here. The note with it: JC-1 mitochondrial potential fluorescence, higher = more signal.
The nature of test [19]: JC-1 mitochondrial signal, unstimulated MM1S myeloma – cell-based, JC-1 fluorescence, 24 h, 100 nL compound, profiling panel (AID 1170). Also: test concentration not given here. Conditions: MM1S mitochondrial potential, higher = more signal.
Test [20] in a line: resazurin metabolic signal in A549 cells – cell-based, resazurin fluorescence, 24 h, PK04 Diversity Set, profiling panel (AID 1171). Also: test concentration not given here. Conditions: A549 viability, higher = more signal, called active from +8 up or from −8 down. In general terms: Resazurin is reduced to fluorescent resorufin, in cell work by metabolically active cells.

Each structure is given as a SMILES string. Active and inactive are the calls of the source.

NADPH oxidase 4 (Homo sapiens), sequence (Q9NPH5 whole entry, looked up): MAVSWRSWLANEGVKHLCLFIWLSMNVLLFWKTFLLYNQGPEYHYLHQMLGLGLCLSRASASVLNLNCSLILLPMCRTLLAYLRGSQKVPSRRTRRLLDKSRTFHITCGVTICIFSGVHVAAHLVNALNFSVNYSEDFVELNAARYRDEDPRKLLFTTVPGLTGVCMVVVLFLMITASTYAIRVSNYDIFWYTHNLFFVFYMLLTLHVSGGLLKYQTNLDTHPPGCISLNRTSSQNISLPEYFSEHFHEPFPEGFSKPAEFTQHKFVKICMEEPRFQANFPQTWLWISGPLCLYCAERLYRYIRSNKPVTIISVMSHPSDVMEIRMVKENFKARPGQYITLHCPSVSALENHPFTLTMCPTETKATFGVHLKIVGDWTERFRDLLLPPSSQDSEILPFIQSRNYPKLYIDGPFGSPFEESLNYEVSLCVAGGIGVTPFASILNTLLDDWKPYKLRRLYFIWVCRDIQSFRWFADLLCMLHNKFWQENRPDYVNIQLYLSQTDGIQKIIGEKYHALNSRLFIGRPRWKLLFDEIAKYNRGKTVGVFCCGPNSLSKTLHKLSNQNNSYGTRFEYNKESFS

Consider `CC(=O)Nc1ccc([C@@H]2N[C@H](C(=O)O)CC[C@H]2C)cc1`, for which the z-score in test [1] was 0.961 (inactive); in test [3] it was -0.188 (inactive); in test [4] it was 0.182 (inactive); in [5] it was -0.23 (inactive); in test [6] it was -0.267 (inactive); in [7] it was 0.699. Moreover, the z-score was -0.121 (inactive) in test [8]; 0.195 (inactive) in [9]; 0.13 in [10]; 0.858 in [11]; 0.122 in test [12]; -0.0918 in [13]. Further, the z-score in test [14] was 0.402; in test [15], -0.371; in test [16], 1.14; in test [17] it was 0.456 (inactive); in test [18], -0.355; in test [19] it was -0.0501. In addition, the z-score in test [20] is -0.542 (inactive). This molecule also yielded a composite z-score in test [2] of -0.017.

Turning to `CC(CCN1CCCc2nc(C)c(C)cc21)=NO[C@@H](C)c1cc(-c2c(C)cc(C)cc2C)no1`, the z-score in test [1] is 1.22 (inactive); in [3], 3.44 (inactive); in [4] it was 0.762 (inactive); in [5], 1.35 (inactive); in [6], 0.465 (inactive); in test [7] it was 0.124. Besides, the z-score was -1 (inactive) in test [8]; -0.469 (inactive) in test [9]; 0.221 in [10]; 0.91 in [11]; -0.0581 in test [12]; 1.42 in test [13]. The z-score in [14] was -0.603; in test [15], -0.843; in test [16], 3.04; in test [17], -0.127 (inactive); in test [18], -0.0137; in test [19] it was -1.08. Further, the z-score in test [20] was -0.102 (inactive). The composite z-score in test [2] turned out to be 0.0402.

Regarding `CO[C@H]1COC(=O)CCC[C@@H](C)[C@H](OC)COC(=O)[C@@H]2CCCN2C(=O)CC=C[C@@H]1C`, the z-score is -0.704 (inactive) in test [1]; -1.11 (inactive) in test [3]; -1.08 (inactive) in test [4]; -0.186 (inactive) in [5]; -0.939 (inactive) in test [6]; -0.112 in [7]. Moreover, the z-score in [8] was -0.336 (inactive); in [9], -0.00577 (inactive); in test [10], 0.282; in test [11], -0.395; in test [12], 0.376; in test [13], 0.308. The z-score in test [14] was 0.149; in [15] it was -0.193; in [16], -0.0779; in test [17] it was -0.0693 (inactive); in test [18] it was -0.0032; in test [19], -0.87. Further, in [20], the z-score is -0.186 (inactive). Moreover, the composite z-score in test [2] is -0.005.

`COc1cccc([C@H]2Oc3ccc(OC)cc3C(=NO[C@H](C)c3cn([C@H](CO)Cc4ccccc4)nn3)[C@@H]2O)c1`: the z-score in test [1] was 0.348 (inactive); in test [3], 1.38 (inactive); in test [4], 0.0637 (inactive); in test [5] it was 0.151 (inactive); in [6], 0.22 (inactive); in [7], -0.16. Moreover, the z-score in test [8] was -0.809 (inactive); in test [9], 0.364 (inactive); in test [10] it was -0.781; in test [11], -0.16; in test [12], 0.131; in [13], -0.489. Besides, the z-score in [14] was -0.0922; in [15], -0.719; in test [16], -1.81; in [17] it was -3.16 (inactive); in test [18], -0.0494; in test [19], -0.252. In [20], the z-score is 0.286 (inactive). Besides, the composite z-score in test [2] is -0.142.
